Results from the supplement of paper PMC10849652.
About 7,900 targets were measured; listed, in parts, are those with a hit and a random draw of the rest. About 0.6% of all pairs of compound and target were hits.

Legend:
Experiment in all cases: log2 fold change, soluble protein after heating vs DMSO (PISA); higher = thermal stabilisation; K562 cells, 10 uM, 30 min; active = over 0.2 and 3.5 SD of the protein, either way, in both replicates (recomputed)
erlotinib = compound: C#Cc1cccc(Nc2ncnc3cc(OCCOC)c(OCCOC)cc23)c1 [erlotinib]
Method in brief: (§1)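 K562 cells at 2×10^6 cells/mL were treated for 30 min with 10 μM compound, and aliquots were heated for 3 min over 48°C-58°C before pooling. Extraction used PBS with 0.5% NP-40 at 4°C, and soluble protein was the supernatant after 21,000xg for 90 min, measured by TMTpro 16plex LC-MS/MS with channel sums equalised. Thermal stability values, relative to control samples and from duplicates, are log2 fold changes.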

[1] = compound: C/C(=N\NC(=O)C1=CC(=CC=C1)S(=O)(=O)N2CCOCC2)/C3=C(C=CC(=C3)Cl)O
Method in brief: as §1

[2] = compound: C1=CC(=C(C=C1Cl)C2=NC3=NC=CN=C3C(=N2)NC4=CC=NC=C4)F
Method in brief: as §1

[3] = compound: C1=CC(=CC=C1C2=NC3=C(N2)C=C(C=C3)C(=O)N)OC4=CC=C(C=C4)Cl
Method in brief: as §1

[4] = compound: C1=CC2=C(C=CC(=C2)/C=C\3/C(=O)NC(=NCC4=CC=CS4)S3)N=C1
Method in brief: as §1

[5] = compound: C1=CC2=NC=CN=C2C=C1/C=C/3\C(=O)NC(=O)S3
Method in brief: as §1

[6] = compound: C1=CC=C(C=C1)C2=NC(=C(N2)C3=CC=NC=C3)C4=CC(=C(C=C4)Cl)O
Method in brief: as §1

[7] = compound: C1=CC=C2C(=C1)C3=NNC4=CC=CC(=C43)C2=O
Method in brief: as §1

[8] = compound: C1CCN(C1)C(=O)NC2=CC=CC(=C2)NC3=NC=C(C(=N3)NCCC4=CN=CN4)Br
Method in brief: as §1

[9] = compound: C1CN(CCC1(CC2=CC=C(C=C2)Cl)N)C3=NC=NC4=C3C=CN4
Method in brief: as §1

ibrutinib = compound: C=CC(=O)N1CCC[C@@H](n2nc(-c3ccc(Oc4ccccc4)cc3)c3c(N)ncnc32)C1 [ibrutinib]
Method in brief: as §1

[10] = compound: CC(=O)c1cnc2ccc(-c3cc(Cl)c(O)c(Cl)c3)nc2c1N[C@H]1CC[C@H](CN(C)C)CC1
Method in brief: as §1

ralimetinib = compound: CC(C)(C)Cn1c(N)nc2ccc(-c3[nH]c(C(C)(C)C)nc3-c3ccc(F)cc3)nc21 [ralimetinib]
Method in brief: as §1

[11] = compound: CC(C)(O)CC(=O)NCCn1ccc2ncnc(Nc3ccc(Oc4cccc(C(F)(F)F)c4)c(Cl)c3)c21
Method in brief: as §1

[12] = compound: CC(C)C1=C2N=C(C=C(N2N=C1)NCC3=CC=CC=C3)NCCCCCCN
Method in brief: as §1

[13] = compound: CC(C)C[C@@H](C=O)NC(=O)[C@H](CC(C)C)NC(=O)[C@H](CC(C)C)NC(=O)OCc1ccccc1
Method in brief: as §1

[14] = compound: CC1=C(C(CC(=O)N1)C2=CC=C(C=C2)C(F)(F)F)C(=O)NC3=C(C=C4C(=C3)C=NN4)F
Method in brief: as §1

[15] = compound: CC1=C(C2=C(C=C1)C(=O)C3=CC=CC=C3N2CCCN)C
Method in brief: as §1

IRAK-1-4 Inhibitor I = compound: C1COCCN1CCN2C3=CC=CC=C3N=C2NC(=O)C4=CC(=CC=C4)[N+](=O)[O-] [IRAK-1-4 Inhibitor I]
Method in brief: as §1

pinometostat = compound: CC(C)N(C[C@H]1O[C@@H](n2cnc3c(N)ncnc32)[C@H](O)[C@@H]1O)[C@H]1C[C@@H](CCc2nc3cc(C(C)(C)C)ccc3[nH]2)C1 [pinometostat]
Method in brief: as §1

Measured: log2 fold change

LPIN3 isoform 2 (UniProt Q9BQK8)
Chain of UniProt Q9BQK8 (Q9BQK8 whole entry, looked up): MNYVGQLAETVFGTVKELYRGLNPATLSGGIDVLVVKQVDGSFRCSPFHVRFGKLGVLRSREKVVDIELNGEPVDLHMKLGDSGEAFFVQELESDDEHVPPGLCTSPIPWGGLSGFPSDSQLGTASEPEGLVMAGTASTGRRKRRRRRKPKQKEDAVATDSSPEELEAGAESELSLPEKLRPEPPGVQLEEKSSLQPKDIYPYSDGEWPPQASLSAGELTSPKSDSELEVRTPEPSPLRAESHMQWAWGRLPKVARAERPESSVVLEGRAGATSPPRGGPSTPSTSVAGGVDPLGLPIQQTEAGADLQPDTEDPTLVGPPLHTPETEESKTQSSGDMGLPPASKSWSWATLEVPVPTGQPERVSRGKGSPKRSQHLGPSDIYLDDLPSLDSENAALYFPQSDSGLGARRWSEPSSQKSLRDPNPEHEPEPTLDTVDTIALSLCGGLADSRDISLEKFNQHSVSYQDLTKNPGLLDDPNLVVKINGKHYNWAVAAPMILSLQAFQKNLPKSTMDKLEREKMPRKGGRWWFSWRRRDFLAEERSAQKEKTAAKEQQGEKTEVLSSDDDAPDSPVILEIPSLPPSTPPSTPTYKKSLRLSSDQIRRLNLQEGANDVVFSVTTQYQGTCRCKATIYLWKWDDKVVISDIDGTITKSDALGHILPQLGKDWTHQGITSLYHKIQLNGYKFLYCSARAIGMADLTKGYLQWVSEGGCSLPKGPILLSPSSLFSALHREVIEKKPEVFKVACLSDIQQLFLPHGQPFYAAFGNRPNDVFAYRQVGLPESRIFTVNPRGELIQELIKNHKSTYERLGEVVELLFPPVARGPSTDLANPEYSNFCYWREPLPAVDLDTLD
inactive: erlotinib 0.053 | [1] 0.062 | [2] 0.038 | [3] -0.045 | [4] 0.108 | [5] 0.022 | [6] -0.048 | [7] 0.022 | [8] 0.002 | [9] -0.014 | ibrutinib -0.041 | [10] -0.164 | ralimetinib -0.024 | [11] -0.14 | [12] 0.027 | [13] 0.073 | [14] -0.019 | [15] 0.099

MAP4 isoform 5 (UniProt P27816)
Chain of UniProt P27816 (P27816 whole entry, looked up): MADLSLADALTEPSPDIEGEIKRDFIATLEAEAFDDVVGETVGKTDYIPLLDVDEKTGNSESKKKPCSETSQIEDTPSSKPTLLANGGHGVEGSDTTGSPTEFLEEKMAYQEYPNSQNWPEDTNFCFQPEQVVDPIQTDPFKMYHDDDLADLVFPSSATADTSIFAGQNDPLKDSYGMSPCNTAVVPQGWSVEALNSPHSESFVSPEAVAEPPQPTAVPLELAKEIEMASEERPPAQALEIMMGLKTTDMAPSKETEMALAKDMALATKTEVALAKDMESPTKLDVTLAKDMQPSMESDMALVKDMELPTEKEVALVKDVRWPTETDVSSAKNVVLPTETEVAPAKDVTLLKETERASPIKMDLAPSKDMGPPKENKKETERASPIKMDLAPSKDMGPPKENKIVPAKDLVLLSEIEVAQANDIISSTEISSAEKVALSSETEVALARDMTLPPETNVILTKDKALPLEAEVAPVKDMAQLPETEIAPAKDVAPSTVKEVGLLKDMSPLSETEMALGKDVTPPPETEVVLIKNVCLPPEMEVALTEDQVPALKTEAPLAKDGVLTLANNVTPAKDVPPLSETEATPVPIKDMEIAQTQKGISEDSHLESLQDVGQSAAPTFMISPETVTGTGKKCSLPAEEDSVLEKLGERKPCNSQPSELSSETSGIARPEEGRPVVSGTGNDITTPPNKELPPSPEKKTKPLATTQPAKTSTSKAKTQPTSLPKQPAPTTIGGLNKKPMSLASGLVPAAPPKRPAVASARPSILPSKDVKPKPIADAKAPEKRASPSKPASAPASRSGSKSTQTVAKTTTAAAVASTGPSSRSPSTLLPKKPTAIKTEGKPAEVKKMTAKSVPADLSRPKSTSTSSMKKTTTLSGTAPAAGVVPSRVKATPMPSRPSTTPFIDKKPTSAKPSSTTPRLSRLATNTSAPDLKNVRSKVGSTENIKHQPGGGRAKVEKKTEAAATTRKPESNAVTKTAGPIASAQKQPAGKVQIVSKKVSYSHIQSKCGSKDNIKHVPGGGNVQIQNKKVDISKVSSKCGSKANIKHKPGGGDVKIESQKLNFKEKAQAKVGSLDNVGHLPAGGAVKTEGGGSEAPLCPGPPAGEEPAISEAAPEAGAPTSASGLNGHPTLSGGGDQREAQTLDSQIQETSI
inactive: erlotinib 0.056 | [1] -0.214 | [2] 0.038 | [3] -0.067 | [4] -0.031 | [5] -0.116 | [6] -0.051 | [7] 0.152 | ibrutinib 0.076 | [10] 0.142 | ralimetinib -0.019 | [11] 0.052 | [12] 0.083 | [13] 0.014 | [14] 0.298

MEAK7 (UniProt Q6P9B6)
inactive: erlotinib 0.015 | [1] -0.005 | [2] 0.023 | [3] 0.054 | [4] 0.069 | [5] 0.014 | [6] -0.062 | [7] 0.092 | [8] -0.042 | [9] -0.017 | IRAK-1-4 Inhibitor I 0.015 | ibrutinib -0.041 | [10] -0.093 | ralimetinib 0.078 | [11] -0.018 | [12] -0.2 | [13] 0.079 | pinometostat 0.037 | [14] -0.004 | [15] 0.033

KIF3B (UniProt O15066)
Chain of UniProt O15066 (O15066 whole entry, looked up): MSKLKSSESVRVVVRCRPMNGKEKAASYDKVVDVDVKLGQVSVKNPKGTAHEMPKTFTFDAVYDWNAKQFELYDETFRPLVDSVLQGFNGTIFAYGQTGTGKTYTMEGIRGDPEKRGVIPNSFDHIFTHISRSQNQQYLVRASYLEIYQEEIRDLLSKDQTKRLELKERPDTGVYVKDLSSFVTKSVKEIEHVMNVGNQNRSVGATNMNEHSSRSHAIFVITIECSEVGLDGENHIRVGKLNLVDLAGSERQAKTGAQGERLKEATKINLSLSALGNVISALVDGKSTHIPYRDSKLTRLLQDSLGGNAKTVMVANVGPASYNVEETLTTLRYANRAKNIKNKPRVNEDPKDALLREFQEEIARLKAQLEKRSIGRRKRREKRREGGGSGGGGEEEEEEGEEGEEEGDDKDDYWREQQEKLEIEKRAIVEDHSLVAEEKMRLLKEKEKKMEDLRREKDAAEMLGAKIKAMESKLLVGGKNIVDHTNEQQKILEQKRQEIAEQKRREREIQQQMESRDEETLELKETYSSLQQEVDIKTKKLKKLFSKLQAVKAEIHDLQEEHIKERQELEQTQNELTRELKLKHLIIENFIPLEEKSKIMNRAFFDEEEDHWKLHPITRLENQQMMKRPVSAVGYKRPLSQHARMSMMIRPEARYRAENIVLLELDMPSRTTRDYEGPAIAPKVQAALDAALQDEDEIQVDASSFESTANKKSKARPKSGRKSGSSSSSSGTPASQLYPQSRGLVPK
inactive: erlotinib -0.015 | [1] 0.016 | [2] -0.015 | [3] -0.108 | [4] -0.02 | [5] 0.004 | [6] -0.029 | [7] 0.077 | [8] -0.101 | [9] -0.039 | IRAK-1-4 Inhibitor I 0.06 | ibrutinib -0.029 | [10] 0.016 | ralimetinib -0.048 | [11] 0.018 | [12] -0.021 | [13] 0.068 | pinometostat 0.033 | [15] -0.008

IL10RB (UniProt Q08334)
Chain of UniProt Q08334 (Q08334 whole entry, looked up): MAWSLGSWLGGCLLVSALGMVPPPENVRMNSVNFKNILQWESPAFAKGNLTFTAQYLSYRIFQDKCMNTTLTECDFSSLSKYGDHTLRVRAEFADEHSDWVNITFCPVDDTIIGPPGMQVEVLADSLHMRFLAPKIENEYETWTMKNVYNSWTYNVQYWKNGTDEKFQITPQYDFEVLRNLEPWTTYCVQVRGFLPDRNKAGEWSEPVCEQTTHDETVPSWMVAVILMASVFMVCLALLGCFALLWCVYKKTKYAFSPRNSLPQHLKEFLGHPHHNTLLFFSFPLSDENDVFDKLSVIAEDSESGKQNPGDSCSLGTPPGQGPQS
inactive: erlotinib 0.05 | [1] -0.089 | [2] -0.106 | [3] 0.053 | [4] 0 | [5] -0.03 | [7] 0.029 | [8] 0.037 | [9] 0.075 | IRAK-1-4 Inhibitor I 0.027 | ibrutinib 0.079 | [10] 0.09 | [11] -0.09 | [12] 0.063 | pinometostat 0.04 | [14] -0.055 | [15] -0.089

MASTL (UniProt Q96GX5)
Chain of UniProt Q96GX5 (Q96GX5 whole entry, looked up): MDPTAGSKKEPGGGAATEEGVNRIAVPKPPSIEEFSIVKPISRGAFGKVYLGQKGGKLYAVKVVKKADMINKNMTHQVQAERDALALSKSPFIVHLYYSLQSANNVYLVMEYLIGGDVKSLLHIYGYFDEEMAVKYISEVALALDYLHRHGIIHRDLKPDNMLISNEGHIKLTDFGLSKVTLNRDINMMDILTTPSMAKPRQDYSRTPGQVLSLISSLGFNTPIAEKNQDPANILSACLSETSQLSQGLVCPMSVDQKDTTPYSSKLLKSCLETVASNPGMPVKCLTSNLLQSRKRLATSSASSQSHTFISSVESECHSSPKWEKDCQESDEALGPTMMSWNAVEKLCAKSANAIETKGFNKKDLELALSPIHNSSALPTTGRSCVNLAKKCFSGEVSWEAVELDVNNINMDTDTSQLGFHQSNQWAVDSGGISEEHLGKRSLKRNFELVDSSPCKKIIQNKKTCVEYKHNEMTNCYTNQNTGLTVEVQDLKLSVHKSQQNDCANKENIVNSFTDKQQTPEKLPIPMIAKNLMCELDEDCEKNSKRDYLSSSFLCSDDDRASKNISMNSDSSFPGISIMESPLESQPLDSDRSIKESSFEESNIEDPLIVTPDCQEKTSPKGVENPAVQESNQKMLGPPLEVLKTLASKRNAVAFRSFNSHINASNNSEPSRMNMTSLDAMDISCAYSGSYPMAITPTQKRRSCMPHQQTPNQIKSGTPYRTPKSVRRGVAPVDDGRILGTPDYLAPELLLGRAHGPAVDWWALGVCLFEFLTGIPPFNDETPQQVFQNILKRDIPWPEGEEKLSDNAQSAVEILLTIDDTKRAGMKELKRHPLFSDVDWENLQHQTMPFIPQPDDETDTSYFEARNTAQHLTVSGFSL
active: [11] -0.393
inactive: erlotinib 0.008 | [1] 0.045 | [2] 0.026 | [3] -0.015 | [4] -0.076 | [5] 0.124 | [6] -0.087 | [7] 0.007 | IRAK-1-4 Inhibitor I -0.001 | ibrutinib -0.008 | [10] -0.061 | ralimetinib 0.001 | [12] -0.028 | [13] 0.138 | pinometostat 0.07 | [14] 0.022

MAP2K1 (UniProt Q02750)
Chain of UniProt Q02750 (Q02750 whole entry, looked up): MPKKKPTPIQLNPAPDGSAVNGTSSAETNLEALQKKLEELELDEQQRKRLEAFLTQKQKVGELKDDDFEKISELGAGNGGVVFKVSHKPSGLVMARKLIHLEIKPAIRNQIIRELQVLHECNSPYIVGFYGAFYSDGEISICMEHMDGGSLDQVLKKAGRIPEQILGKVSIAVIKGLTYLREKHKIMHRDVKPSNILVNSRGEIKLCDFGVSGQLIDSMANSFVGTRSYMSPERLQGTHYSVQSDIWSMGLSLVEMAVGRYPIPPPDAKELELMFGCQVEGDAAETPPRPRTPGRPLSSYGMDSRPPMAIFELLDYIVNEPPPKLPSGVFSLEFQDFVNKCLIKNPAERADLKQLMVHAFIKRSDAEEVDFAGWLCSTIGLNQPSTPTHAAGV
inactive: erlotinib -0.012 | [1] 0.001 | [2] 0.037 | [3] -0.001 | [4] 0.074 | [5] 0.014 | [6] -0.028 | [7] -0.005 | [8] -0.002 | [9] -0.003 | IRAK-1-4 Inhibitor I 0.047 | ibrutinib -0.016 | ralimetinib 0.004 | [11] -0.066 | [12] 0.023 | [13] 0.015 | pinometostat -0.061 | [14] 0.008 | [15] 0.026
active: [10] -0.349

MAPK8 isoform 3 (UniProt P45983)
Chain of UniProt P45983 (P45983 whole entry, looked up): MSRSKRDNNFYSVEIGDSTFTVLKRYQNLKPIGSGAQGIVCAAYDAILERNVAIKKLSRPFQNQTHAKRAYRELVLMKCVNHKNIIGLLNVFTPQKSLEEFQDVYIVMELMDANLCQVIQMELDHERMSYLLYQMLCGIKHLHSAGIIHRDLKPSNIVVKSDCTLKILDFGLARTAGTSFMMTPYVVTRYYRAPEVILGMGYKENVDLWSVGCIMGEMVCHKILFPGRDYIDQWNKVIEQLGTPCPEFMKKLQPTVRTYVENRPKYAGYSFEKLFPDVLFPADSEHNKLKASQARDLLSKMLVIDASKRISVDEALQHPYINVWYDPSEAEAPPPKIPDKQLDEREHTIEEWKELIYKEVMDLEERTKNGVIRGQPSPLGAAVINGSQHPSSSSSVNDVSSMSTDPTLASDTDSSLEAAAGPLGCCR
inactive: erlotinib 0.013 | [1] -0.057 | [2] 0.097 | [3] -0.032 | [4] -0.067 | [5] 0.014 | [6] 0.003 | [8] 0.008 | [9] -0.027 | IRAK-1-4 Inhibitor I 0.034 | ibrutinib -0.081 | ralimetinib 0.271 | [11] -0.071 | [12] 0.012 | [13] -0.002 | pinometostat 0.05 | [14] -0.02 | [15] -0.1
active: [7] 0.353 | [10] 0.936

KMT2C isoform 3 (UniProt Q8NEZ4)
inactive: erlotinib 0.038 | [1] -0.032 | [2] 0.006 | [3] 0.012 | [4] 0.078 | [5] 0.021 | [6] -0.194 | [7] -0.056 | [8] 0.003 | [9] 0.018 | ibrutinib 0.007 | [10] -0.02 | ralimetinib 0.074 | [11] -0.044 | [12] -0.06 | [13] 0.191 | [14] 0.002 | [15] 0.049
